Compound activity from PubChem.
Pf apPOL inh = Pf-apPOL DNA polymerase inhibition. Recombinant Pf-apPOL, molecular beacon fluorescence, 1.5 h. inhibition, % at 10 µM. hit rate 0.25% among 210,000. AID 1794808
mHTT-CaM PPI inh = disrupts binding of mutant huntingtin to calmodulin | P42858 | AlphaScreen His-mHTT/GST-CaM binding, luminescence | inhibition, % at 15 µM | hit rate 3.6% among 190,000 | AID 1671202;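 also: 0% = both proteins with DMSO and 100% = one protein alone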
An asterisk follows results filed as active; . = no result shown; + = active, no number. The list is not random: actives were taken first. Their share in the collection is about 3.5%. Rule as the data show it: active = inhibition above about 50%; inactive = the rest.

SMILES	Pf apPOL inh	mHTT-CaM PPI inh
Cc1onc(-c2c(Cl)cccc2Cl)c1C(=O)On1c(-c2ccccc2)nc2ccccc2c1=O	-3	.
Oc1c(C=Nc2ccc(F)cc2F)[nH]c2ccc(Br)c(Cl)c12	1	28
O=C(NC1CCCC1)N1CCC2(CC1)Nc1cc(F)ccc1-n1cccc12	-5	29
O=S(=O)(N[C@@H]1C[C@@H]2CC[C@H]1C2)c1ccc(Cl)cc1	.	-17
CC(=O)c1cc(C#N)c(SCC(=O)c2ccc(Cl)cc2)nc1C	4	-6
Cc1nnc2ccc(-c3noc(-c4cc(F)ccc4F)n3)cn12	4	-6
Cc1ccc(N(CC(O)CN2C(=O)NC(C)(C)C2=O)S(=O)(=O)c2ccc([N+](=O)[O-])cc2)cc1 (stereo unspecified)	-3	61*
O=C1CN(C(=O)c2ccc3ncsc3c2)c2ccccc2N1	5	2
O=C(c1ccc(F)c(F)c1)N1CCCN(Cc2nc3ccc(Cl)cc3o2)CC1	-7	60*
CC1=NN(c2ccccc2)C(=O)/C1=C/c1ccc(-c2ccccc2Cl)o1	-2	8
Fc1cccc(NCc2ccc3c(c2)OCO3)c1	-8	-12
COc1ccc(C2C(C#N)=C(N)Oc3n[nH]c(-c4ccccc4)c32)cc1O (stereo unspecified)	4	7
O=C(CC(C(=O)O)N1CCOCC1)Nc1ccc(F)cc1F (stereo unspecified)	-6	-17
COc1ccc2c(c1)C1C=CCC1C(C(=O)O)N2 (stereo unspecified)	2	100*
COc1ccc(-n2nc(C(=O)NCC(=O)Nc3ccc(F)cc3)c3ccccc3c2=O)c(OC)c1	7	88*
COc1ccc(C2NC(C(=O)O)Cc3[nH]cnc32)cc1CSc1nc2ccccc2[nH]1 (stereo unspecified)	-3	33
CCn1c(N2CCC(C(=O)Nc3cccc(OC)c3)CC2)cc(=O)n(C)c1=O	0	44
O=c1nc2n(-c3ccc([N+](=O)[O-])cc3)c3ccc([N+](=O)[O-])cc3cc-2c(=O)[nH]1	0	13
CCOc1ccccc1/C=C1\C(=O)Nc2ccc(Br)cc21	1	63*
Cc1ccc(CNc2nnc(N3CCOCC3)c3ccccc23)cc1	-12	0
O=C(c1cc(Cl)cc(Cl)c1)N1CCC(=O)N([C@H](COCc2ccccc2)Cc2ccccc2)CC1	-3	92*
Cc1ccc(S(=O)(=O)Nc2cccc3ccc(-n4nc(C)cc4C)nc23)cc1	60*	1
CC(C)C1=CC23CCC4C(C)(C(=O)O)CCCC4(C)C2CC1C1C(=O)N(CCO)C(=O)C13 (stereo unspecified)	0	12
O=C(Cc1csc(NC(=O)c2ccc3c(c2)OCO3)n1)NCCc1c[nH]c2ccccc12	-6	56*
Cn1nc(COc2ccccc2)c2c1CCN(Cc1ccoc1)C2	2	67*
SMILES	Pf apPOL inh	mHTT-CaM PPI inh
O=C(CC1CCN(C(=O)C2CCCCC2)CC1)NCCCN1CCCCC1	-1	6
O=C(NCCNC(=O)c1ccccc1O)c1ccccc1O	6	5
COc1ccc(/C=C(\C#N)c2nc(-c3ccc(OC)c(OC)c3)cs2)cc1O	0	1
Cc1c(Cl)cccc1-c1ccc(C(=O)Nc2ccccc2[N+](=O)[O-])o1	19	14
CC1(C(=O)NCc2ccccc2)Cc2ccccc2C(=O)N1Cc1ccco1 (stereo unspecified)	3	-7
CCN(CC)CCNC(=O)c1ccc(Cn2nnc3ccccc3c2=O)cc1	-6	6
O=C(COc1ccc(Cl)cc1Cl)Nc1ccccc1F	-4	-5
O=C1CSC(c2ccc(F)cc2)N1c1ccc(F)cc1F (stereo unspecified)	-2	-6
O=S1(=O)N=C(N/N=C/c2cc(Cl)ccc2O)c2ccccc21	.	+
COc1ccc(/C=C(\C#N)c2ccc(Cl)cc2)cc1	-3	-122
O=C(Cc1nc(-c2ccccn2)n[nH]1)Nc1ccccc1F	-6	94*
Cc1nnc(N2C(=O)C(O)=C(C(=O)c3cccs3)C2c2ccc(Cl)c(Cl)c2)s1 (stereo unspecified)	-4	92*
O=[N+]([O-])c1ccc(S(=O)(=O)CC(Cl)CS(=O)(=O)Cc2ccccc2)cc1 (stereo unspecified)	5	100*
COc1ccc(N2C[C@H](C)[C@@H](CC(=O)Nc3ccc(Br)cc3)C2=O)cc1	0	-5
COc1cc(C(=O)Nc2ccc3c(c2)ncn3-c2ccc(C)cc2)cc(OC)c1OC	-3	53*
COc1ccc(C(=O)Nc2ccc(I)cc2)c(OC)c1	-2	2
COc1ccccc1CNC(=O)C1CCCN(c2ncnc3c2nc2n3CCCCC2)C1 (stereo unspecified)	0	4
CCCC1CCC2(CCCN2CCOC(=O)Nc2ccccc2)CC1 (stereo unspecified)	-2	3
COc1cc(OC)c2ccc(=O)oc2c1C(CCN1CCCC(C)C1)c1ccc(N(C)C)cc1 (stereo unspecified)	-1	54*
Cc1cccc(S(=O)(=O)Nc2ccc([N+](=O)[O-])cc2)c1	1	1
Cc1nc2c(C(=O)O)c[nH]n2c(=O)c1Cc1ccc(Cl)cc1	35	-4
Cc1nn(-c2ccccc2)c(N2CCOCC2)c1[N+](=O)[O-]	-4	.
O=C1C(=O)N(Cc2ccc(Br)cc2)c2ccc([N+](=O)[O-])cc21	2	24
Cc1cccc2oc(-c3cc(N=Cc4ccc([N+](=O)[O-])cc4)ccc3O)nc12	59*	12
COc1ccc(C)cc1NC(=O)CN1C(=O)c2ccccc2C1=O	2	-3
SMILES	Pf apPOL inh	mHTT-CaM PPI inh
CSc1nnc2c(n1)OC(c1cccc(Br)c1)N(C(C)=O)c1ccccc1-2 (stereo unspecified)	-4	19
Cn1ncc(N2CCCC(C(=O)NCCCc3ccccc3)C2)cc1=O (stereo unspecified)	-6	-4
Cn1c(N2CCC(C(=O)N3CCN(c4ccc(Cl)cc4)CC3)CC2)cc(=O)n(C)c1=O	-1	50
O=C1C(=O)N(CCCCN2C(=O)C(=O)c3ccccc32)c2ccccc21	2	7
COc1ccccc1C(=O)N1CCc2c(c(C(=O)NCc3ccc(F)cc3)nn2C)C1	-12	71*
C#CCOc1c(Br)cc(/C=C2\C(=O)ON=C2C)cc1OCC	12	24
C#CC1(O)CCC2C3CCc4cc(O)ccc4C3CCC21C (stereo unspecified)	1	0
C[C@@H](c1ccccc1)N1C[C@H](COCc2ccccc2)Oc2cc(N3CC[C@H](O)C3)ccc2S1(=O)=O	-8	48
